A short description of assay [1]: A CellTox Green Cytotoxicity Assay to monitor cytotoxicity in HEK293 cells - 32 hour (AID 1224881). Note: nearly all actives have a fitted effect of over 40% in size. Note: potency is the fitted concentration of half-maximal effect. Put shortly: (§1)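 Each value comes from one timepoint of a single continuous run in which HEK293 cells with CellTox Green were exposed to compound for up to 40 h at 37 C, dye fluorescence rising with cell death.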
Assay [2] in a line: A CellTox Green Cytotoxicity Assay to monitor cytotoxicity in HepG2 cells - 0 hour (AID 1224882). Note: nearly all actives have a fitted effect of over 35% in size. Put shortly:
(§2)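 Continuous culture of HepG2 cells with a membrane-impermeant DNA dye; rising fluorescence marks dead cells. Compound exposure lasted up to 40 h at 37 C, with reads every 8 h from 0 h.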

Assay [3] in a line: A CellTox Green Cytotoxicity Assay to monitor cytotoxicity in HepG2 cells - 32 hour (AID 1224883). Note: nearly all actives have a fitted effect of over 50% in size. Note: potency is the fitted concentration of half-maximal effect. The method, boiled down:
as §2

A short description of assay [4]: qHTS RealTime-Glo MT Cell Viability Assay in HEK293 cells - 24 hour (AID 1224886). For activity change, negative = cytotoxicity: top concentration of the series differs between compounds. Note: nearly all actives have a fitted effect of over 50% in size. Note: potency is the fitted concentration of half-maximal effect. Put shortly: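 Quantitative high-throughput screen of the Tox21 10K library in HEK293: cells and RealTime-Glo reagents plated together, compound added at 5 h, luminescence monitored through 40 h at 37 C.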
Background: qHTS replaces the single test concentration by a dilution series.

The nature of assay [5]: qHTS RealTime-Glo MT Cell Viability Assay in HEK293 cells - 8 hour (AID 1224887). For activity change, negative = cytotoxicity: top concentration of the series differs between compounds. Note: nearly all actives have a fitted effect of over 50% in size. Note: potency is the fitted concentration of half-maximal effect. Put shortly: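 qHTS format; HEK293 cells with NanoLuc/prosubstrate reagent, 37 C/5% CO2 for 5 h pre-dosing; compounds 23 nL in DMSO; luminescence at each time point reflects viable cells.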
The nature of assay [6]: A CellTox Green Cytotoxicity Assay to monitor cytotoxicity in HEK293 cells - 16 hour (AID 1224888). Note: nearly all actives have a fitted effect of over 35% in size. Note: potency is the fitted concentration of half-maximal effect. Put shortly:
as §1

Assay [7] is described as follows: qHTS RealTime-Glo MT Cell Viability Assay in HepG2 cells - 0 hour (AID 1224889). Note: nearly all actives have a fitted effect of over 50% in size. Note: potency is the fitted concentration of half-maximal effect. The method, boiled down:
(§3)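 Compound treatment began 5 h after plating HepG2 cells (600/well) with NanoLuc luciferase and prosubstrate. Plates stayed at 37 C for 40 h; luminescence was captured at six time points, 0 h through 40 h.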

Assay [8] in a line: qHTS RealTime-Glo MT Cell Viability Assay in HepG2 cells - 16 hour (AID 1224885). Note: nearly all actives have a fitted effect of over 50% in size. The method, boiled down:
as §3

The nature of assay [9]: A CellTox Green Cytotoxicity Assay to monitor cytotoxicity in HepG2 cells - 8 hour (AID 1224890). Note: nearly all actives have a fitted effect of over 45% in size. Put shortly: as §2
A short description of assay [10]: A CellTox Green Cytotoxicity Assay to monitor cytotoxicity in HEK293 cells - 8 hour (AID 1224884). Note: nearly all actives have a fitted effect of over 35% in size. Note: potency is the fitted concentration of half-maximal effect. Put shortly: as §1

The record followed here is PubChem BioAssay (Tox21).

Values without a mark were called inactive. Records with an inconclusive call do not appear. Calls of active or inactive are those of the source. Calls come from the whole dose curve; as a rule, active = well fitted curve in the direction sought with a large enough effect in the repeat runs; inconclusive = weak or mixed curves; inactive = no such curve, though single readings can be large; an effect the other way counts as inactive or inconclusive.
% is set by controls: 0 for no effect and ±100 for the full control effect.

Turning to `CCCCCCCCCc1ccc(OCCOCCO)cc1`, the Potency in assay [1] was 14.5 µM (active); in assay [3], 20.5 µM (active); in [4] it was 1.3 µM (active); in assay [5], 3.25 µM (active); in assay [6], 14.5 µM (active). Moreover, the Potency entry in assay [2] and in assay [7] was “inactive” in each case.

`COc1ccc(C(=O)N2CCN(CC(=O)N3CCOCC3)CC2)cc1`: the Potency result in assay [1], in assay [2], in [3], in [8], in [4] and in [5] was “inactive” in each case. Further, the Potency entry in assay [6], in [7] and in [9] was “inactive” each time.

Take `CN(C)CCOC(c1ccccc1)c1ccc(Br)cc1` (stereo not drawn): the Potency entry in assay [1], in [2], in [10], in assay [8], in assay [4] and in assay [5] was “inactive” each time. Moreover, the Potency entry in assay [6] and in assay [7] was “inactive” throughout.

Turning to `CCCCC/C=C\C/C=C\CCCCCCCC(=O)NC(C)c1ccccc1` (stereo not drawn), the Potency entry in assay [1], in assay [2], in assay [3], in assay [8], in assay [4] and in assay [7] was “inactive” in each case. For the same compound, the Potency result in assay [9] is “inactive”.

`OC(C#CCN1CCCC1)(c1ccccc1)c1ccccc1`: the Potency entry in assay [1], in assay [2], in assay [3], in assay [8], in assay [4] and in assay [5] was “inactive” each time. Besides, the Potency result in [6], in [7] and in assay [9] was “inactive” in each case.

On to `COc1cc2nc(N3CCN(C(=O)C4COc5ccccc5O4)CC3)nc(N)c2cc1OC` (stereo not drawn), for which the Potency result in assay [1], in assay [2], in [8], in [6] and in assay [9] was “inactive” throughout. Besides, the Potency was 23.9 µM (active) in assay [3], 21.3 µM (active) in assay [4] and 10.7 µM (active) in assay [7].

For `CCOC(=O)NCCOc1ccc(Oc2ccccc2)cc1`, the Potency entry in [1], in assay [2], in assay [3], in assay [8], in [6] and in assay [7] was “inactive” throughout. Further, in assay [4], the Potency was 21.9 µM (active).

Take `CC(C)O.CC(C)O.CCOC(=O)/C=C(\C)O.CCOC(=O)/C=C(\C)O.[Ti]`: the Potency result in [1], in [2], in [3], in assay [8], in assay [4] and in [5] was “inactive” in each case. In addition, the Potency entry in [6], in [7] and in [9] was “inactive” in each case.

With `Nc1c(CC(=O)O)cccc1C(=O)c1ccc(Br)cc1`, the Potency entry in assay [1], in assay [2], in assay [3], in [8], in assay [4] and in assay [5] was “inactive” in each case. Also, the Potency entry in [6], in assay [7] and in assay [9] was “inactive” throughout.

On to `O=C(CS)Nc1ccccc1`, for which the Potency result in assay [1], in [2], in [3], in assay [8], in assay [4] and in assay [5] was “inactive” in each case. Also, the Potency entry in assay [6] and in assay [7] was “inactive” in each case.

Regarding `C=C(C)C(=O)OCC`, the Potency entry in assay [1], in assay [2], in assay [10], in assay [8], in assay [4] and in assay [5] was “inactive” in each case. For the same compound, the Potency entry in assay [6] and in [7] was “inactive” throughout.

Regarding `CCC(C)O` (stereo not drawn), the Potency entry in assay [1], in [2], in [3], in [8], in [4] and in assay [5] was “inactive” throughout. Moreover, the Potency entry in [7] was “inactive”.

As for `OCCNCc1ccccc1`, the Potency entry in assay [1], in [2], in assay [10], in assay [8], in assay [4] and in assay [5] was “inactive” each time. In addition, the Potency entry in [6] and in assay [7] was “inactive” in each case.

Consider `Cc1ncc(CO)c(C=O)c1O`, for which the Potency result in assay [1], in assay [2], in [3], in [8], in assay [4] and in [5] was “inactive” in each case. Also, the Potency entry in assay [6], in assay [7] and in assay [9] was “inactive” throughout.

In the case of `Brc1c2ccccc2c(Br)c2ccccc12`, the cytotoxicity increase in assay [1] is -2.57% [at 6.97 µM]; in assay [3], 2.42% [at 6.97 µM]; in [9], 2.74% [at 6.97 µM]. In addition, in assay [2], the cytotoxicity was 5.32% [at 6.97 µM]. Further, the activity change, negative = cytotoxic in assay [8] was -0.25% [at 6.97 µM]. Further, the activity change, negative = cytotoxicity is 1.98% [at 6.97 µM] in [4], -3.92% [at 6.97 µM] in assay [5] and 2.26% [at 6.97 µM] in assay [7]. The activity change in assay [6] is -0.0109% [at 6.97 µM, active compounds read high].

As to `CC(COCCO)OCCO` (stereo not drawn), the Potency entry in assay [1], in assay [2], in [3], in assay [8], in assay [4] and in [5] was “inactive” throughout. The Potency result in [6], in assay [7] and in assay [9] was “inactive” each time.

With `CCCCCCCCCCCCCCCCOS(=O)(=O)O`, the Potency in [1] was 21.3 µM (active); in [10] it was 23.9 µM (active); in assay [6] it was 21.3 µM (active). The Potency result in [2], in assay [8], in assay [4], in assay [5] and in assay [7] was “inactive” throughout.

On to `C=CCOC(=O)CCC1CCCCC1`, for which the Potency entry in assay [1], in assay [2], in assay [3], in assay [8], in [4] and in assay [5] was “inactive” throughout. Besides, the Potency entry in assay [6], in [7] and in assay [9] was “inactive” throughout.

Turning to `CCCCC(=O)OCC(=O)[C@H]1[C@H](C)C[C@H]2[C@@H]3C[C@H](F)C4=CC(=O)C=C[C@]4(C)[C@@]3(F)[C@@H](O)C[C@@]21C`, the Potency entry in assay [1], in assay [2], in [3], in assay [8], in assay [4] and in assay [5] was “inactive” in each case. In assay [6], the Potency result is “inactive”. The Potency in assay [7] is 0.952 µM (active).

On to `CCCCC(CC)CN1C(=O)C2C3C=CC(C3)C2C1=O` (stereo not drawn), for which the Potency in assay [1] is 30.9 µM (active). Moreover, the Potency entry in assay [2], in assay [3], in assay [8], in assay [6], in [7] and in [9] was “inactive” throughout.
